Mtb FBA inh: Mtb FBA enzyme inhibitors, primary screen, biochemical, fluorescence, strain H37Rv; Fructose-bisphosphate aldolase (Mycobacterium tuberculosis (strain ATCC 25618 / H37Rv)), …; purified M. tuberculosis FBA, fluorescence read-out; inhibition, % at 1 µM; 360,000 tested, 2.3% active; AID 588726, 2011;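 also: 0% = vehicle and 100% = reference inhibitor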
Rv3671c inh: Rv3671c serine protease inhibitors, primary screen, biochemical, fluorescence polarization, M. tuberculosis H37Rv; P9WHR9; inhibition, % at 5.96 µM; 320,000 tested, 0.048% active; in the data active = inhibition above about 38%;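 also: extracellular domain of Rv3671c used as enzyme; 0% = enzyme with DMSO and 100% = no enzyme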
Target sequence (P9WHR9 whole entry, looked up, the tested form may be a part): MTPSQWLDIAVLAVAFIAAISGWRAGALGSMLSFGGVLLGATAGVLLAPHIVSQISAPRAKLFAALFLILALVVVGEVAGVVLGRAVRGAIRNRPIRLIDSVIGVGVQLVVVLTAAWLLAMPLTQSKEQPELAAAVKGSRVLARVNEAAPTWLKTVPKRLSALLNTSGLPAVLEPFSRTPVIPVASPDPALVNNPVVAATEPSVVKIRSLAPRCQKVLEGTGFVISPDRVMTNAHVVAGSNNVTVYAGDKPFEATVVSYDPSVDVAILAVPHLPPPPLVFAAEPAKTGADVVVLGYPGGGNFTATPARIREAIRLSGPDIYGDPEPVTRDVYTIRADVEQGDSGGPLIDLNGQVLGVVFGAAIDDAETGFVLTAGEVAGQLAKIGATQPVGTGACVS
GDH-TPI counter-1: GDH-TPI coupling enzyme inhibitors, primary screen, artefact control for M. tuberculosis FBA inhibitor project, biochemical, absorbance, full deck. 360,000 tested, 1.2% active. AID 588335, 2011. GDH-TPI coupled enzyme counterscreen, NADH absorbance. inhibition, % at 4.8 µM; in the data active = inhibition above about 30%;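 also: 0% = DMSO wells and 100% = wells lacking the enzyme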
RecA intein inh: Mtb RecA intein splicing inhibitors, primary screen, biochemical, fluorescence, HTS | inhibition, % (test concentration not listed) | Protein RecA (Mycobacterium tuberculosis (strain ATCC 25618 / H37Rv)), P9WHJ3 | cell-free RecA intein splicing | 290,000 tested, 0.75% active | AID 2221, 2009; in the data active = inhibition above about 30%;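 also: 0% = vehicle wells and 100% = reference inhibitor control wells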
Mtb UGM inh: M. tuberculosis UGM enzyme inhibitors, primary screen, biochemical, fluorescence polarization, single point. UDP-galactopyranose mutase (Mycobacterium tuberculosis (strain ATCC 25618 / H37Rv)), …. purified UGM, fluorescence polarization probe displacement. inhibition, % at 10 µM. 320,000 tested, 0.06% active; in the data active = inhibition above about 10%, passing the limit was not always enough
Mtb bLac sens: beta-lactam sensitization of Mtb H37Rv, H37Rv. M. tuberculosis H37Rv growth with meropenem, percent inhibition. inhibition, % at 25 µM. 330,000 tested, 0.27% active. AID 434955, 2010; call rule not given here;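 also: growth measured after seven days incubation then overnight dye step; 0% = bacteria only wells and 100% = bacteria with antibiotic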
Mtb FBA inh conf: M. tuberculosis aldolase blockers, biochemical, fluorescence, strain H37Rv, confirmation; inhibition, % at 1 µM; AID 651616, 2012; shares compounds with Mtb FBA inh; purified M. tuberculosis FBA, fluorescence read-out; 5,600 tested, 78% active;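 also: 0% = vehicle wells and 100% = reference inhibitor wells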
GDH-TPI counter-2: GDH-TPI coupling enzyme inhibitors, artefact control for M. tuberculosis FBA inhibitor project, biochemical, fluorescence, high throughput | shares compounds with Mtb FBA inh | GDH-TPI coupled enzyme counterscreen | inhibition, % at 1 µM | 5,600 tested, 81% active; in the data active = inhibition above about 10%
GDH-TPI DR: GDH-TPI coupling enzyme inhibitors, dose response, artefact control for M. tuberculosis FBA inhibitor project, biochemical, fluorescence, IC50. 170 tested, 79% active. IC50, µM. GDH-TPI coupled enzyme assay, artifact counterscreen. AID 652145, 2013. shares compounds with Mtb FBA inh; call rule not given here
Numbers without * were called inactive; nt = no result shown; + = active, no number. A selection: hits, their analogues and other compounds. The true share with any hit is near 4%. Rule as the data show it, unless noted: active = inhibition above about 27%; inactive = the rest.

SMILES | Mtb FBA inh | Rv3671c inh | GDH-TPI counter-1 | RecA intein inh | Mtb UGM inh | Mtb bLac sens | Mtb FBA inh conf | GDH-TPI counter-2 | others
Cc1ccc2ccc(C#N)cc2c1O | 36* | nt | 18 | nt | nt | nt | + | +
CC(=O)Nc1ccc(S(=O)(=O)n2nc(-c3ccc(C)cc3)nc2N)cc1 | 2 | -48 | 3 | -2 | 4 | 0 | nt | nt
COc1ccc(-c2nc(C#N)c(NCc3ccccc3Cl)o2)cc1 | 10 | 7 | 1 | 2 | -1 | 16 | nt | nt
O=C(c1ccc(NS(=O)(=O)c2ccc(F)cc2)cc1)N1CCOCC1 | -3 | 3 | 2 | -2 | -1 | 1 | nt | nt
CC(C)OC(=O)/C(=C\c1cccnc1)NC(=O)c1ccccc1 | -4 | 6 | -9 | -4 | -1 | -8 | nt | nt
COC(=O)Nc1c(-c2ccccc2)nc2ccc(C)cn12 | 65* | -3 | 3 | 2 | 3 | -7 | 120* | 116*
CCOc1ccc(NC(=O)CN2CCN(S(=O)(=O)c3ccc(Cl)cc3)CC2)cc1 | -2 | 2 | -6 | -2 | -1 | -3 | nt | nt
COc1ccc(CNC(=O)c2cc(=O)c3cc(C)ccc3o2)cc1 | 0 | -9 | 4 | -1 | 2 | -7 | nt | nt
O=C1CCC(=O)c2ccc3c4c(ccc1c24)CC3 | 42* | nt | 32* | nt | nt | nt | 12 | 9 | GDH-TPI DR=3.6*
CCOC(=O)c1cnn(CCOC(=O)c2cccs2)c1NC(=O)c1cccs1 | 3 | nt | 6 | nt | nt | nt | nt | nt
Cc1ccc(CN2CCSc3ccc(C(=O)NCc4ccco4)cc32)cc1 | 54* | 13 | 4 | nt | -3 | 1 | 5 | -1
Nc1ncnc2oc(-c3ccco3)c(-c3ccco3)c12 | 31* | -8 | 23 | 0 | 0 | -3 | + | 143*
CCN(CC)CCOC(=O)c1cccc2c1-c1ccccc1C2O (configuration not stated) | 29* | 15 | -4 | 4 | -3 | -8 | 46* | 35*
CCOc1ccc2[nH]c(=O)c(CN(Cc3ccco3)Cc3nnnn3Cc3ccccc3)cc2c1 | 19 | -5 | 21 | 1 | 3 | -1 | nt | nt
NC(=O)c1nsc(C(=O)N(c2ccccc2F)C(C(=O)NCc2ccccc2)c2ccc(O)cc2)c1N (configuration not stated) | 45* | -41 | 19 | -3 | -1 | -5 | 8 | -7
Cc1c(NC(=O)Nc2ccccc2C(F)(F)F)c(=O)n(-c2ccccc2)n1C | 1 | 4 | 0 | -1 | 2 | 5 | nt | nt
CCC1CN(C(=O)N2CCC(C(=O)NCCc3ccc(OC)c(OC)c3)CC2)c2ccccc2O1 (configuration not stated) | 0 | 12 | -7 | 2 | -1 | -4 | nt | nt
N=c1c(C(=O)NC2CCCCC2)cc2c(=O)n3ccccc3nc2n1Cc1ccco1 | 36* | -4 | 5 | -47 | 2 | 3 | 12 | -1 | GDH-TPI DR=>10
COCCNC(=O)c1c(NC(=O)c2ccco2)n(Cc2ccccc2)c2nc3ccccc3nc12 | 75* | -7 | 5 | -154 | 0 | 57 | 65* | 65*
CCC(=O)NC(C)c1cc(Cl)c2ccccc2c1O (configuration not stated) | 9 | -6 | -4 | nt | 5 | 0 | nt | nt
CCCCc1cc(=O)oc2cc(C)cc(OCC(=O)NCc3cccnc3)c12 | 46* | -11 | 11 | 0 | 2 | -7 | 19 | 13*
COc1cccc(NC(=O)c2cc(-c3ccco3)nc3ccccc23)c1 | 5 | -30 | 6 | 5 | 6 | 5 | nt | nt
CC(=O)Cc1nsc(NC(=O)c2ccc(COc3ccccc3Cl)o2)n1 | -1 | -29 | 4 | 1 | 0 | -4 | nt | nt
CC(=O)Nc1ccc(C(=O)OCc2ccc(F)cc2Cl)cc1 | 1 | -5 | 0 | 3 | -1 | 4 | nt | nt
Cc1c(C)c2ccc(OCC(=O)N3CCOCC3)c(C)c2oc1=O | 81* | -1 | 8 | 0 | 5 | -12 | 0 | -4
SMILES | Mtb FBA inh | Rv3671c inh | GDH-TPI counter-1 | RecA intein inh | Mtb UGM inh | Mtb bLac sens | Mtb FBA inh conf | GDH-TPI counter-2 | others
COc1ccc2[nH]c3c(=O)n4c(nc3c2c1)SCCC4 | 71* | -12 | 1 | -1 | 0 | 0 | 103* | 88*
Nc1ccc(/C=C/C(=O)c2cccs2)cc1 | -12 | 8 | 20 | 2 | -1 | 2 | nt | nt
O=C(OCC#CCSc1nnc(-c2cccc3ccccc23)o1)c1cccc2[nH]ccc12 | 36* | -63 | 16 | nt | -2 | 3 | 64* | 51*
Cc1ccc(N(C(=O)c2csnn2)C(C(=O)NC(C)(C)C)c2cccnc2)cc1C (configuration not stated) | 2 | 6 | -10 | -2 | -1 | 2 | nt | nt
O=C(CN1C(=O)S/C(=C\c2ccccc2)C1=O)NCCCn1ccnc1 | -12 | -3 | 25 | -1 | -3 | 5 | nt | nt
CCc1ccc(/C(C)=N/NC(=O)C(O)c2ccccc2)s1 (configuration not stated) | 2 | 2 | 3 | nt | -2 | -9 | nt | nt
COc1cccc2c(=O)c3ccoc3n(C)c12 | 40* | 1 | 22 | -2 | 4 | -4 | 75* | 57*
O=C(Nc1c(C(=O)O)[nH]c2ccccc12)NC1CCCCC1 | 35* | 1 | 3 | 4 | -2 | -1 | + | 174*
Cc1[nH][nH]c(=O)c1C(c1ccc(-c2ccc(C(=O)O)cc2)o1)c1c(C)[nH][nH]c1=O | -6 | nt | 0 | nt | nt | nt | nt | nt
Nc1nc2n(n1)C(c1cccs1)CC(c1ccc(Br)cc1)N2 (configuration not stated) | 48* | -7 | 8 | 3 | 0 | 9 | 16 | 9 | GDH-TPI DR=7.8*

High-throughput results deposited in PubChem BioAssay by several laboratories.
